Results on 15 molecules are retold here after PubChem BioAssay AID2161 (National Center for Advancing Translational Sciences (NCATS), 2009).

Each structure is given as a SMILES string. “And” between values parts separate entries of the source, which are not always exact repeats. Identical values can stand only once. The list shows a part of the results. A number with no mark means an inactive call. The source made the active and inactive calls. The call rests on the fitted dose curve; in most records, active means well fitted inhibition curve with a large enough effect; inactive means no such curve, though single readings can be large or run the other way.
Further: nearly all actives have a fitted effect of over 35% in size.
Potency means the concentration at half of the fitted maximal effect.
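Wherever max response, negative = inhibition is given: 0% = no-compound wells and -100% = no-enzyme wells.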

Chain of Papain (Carica papaya) (P00784 whole entry, looked up): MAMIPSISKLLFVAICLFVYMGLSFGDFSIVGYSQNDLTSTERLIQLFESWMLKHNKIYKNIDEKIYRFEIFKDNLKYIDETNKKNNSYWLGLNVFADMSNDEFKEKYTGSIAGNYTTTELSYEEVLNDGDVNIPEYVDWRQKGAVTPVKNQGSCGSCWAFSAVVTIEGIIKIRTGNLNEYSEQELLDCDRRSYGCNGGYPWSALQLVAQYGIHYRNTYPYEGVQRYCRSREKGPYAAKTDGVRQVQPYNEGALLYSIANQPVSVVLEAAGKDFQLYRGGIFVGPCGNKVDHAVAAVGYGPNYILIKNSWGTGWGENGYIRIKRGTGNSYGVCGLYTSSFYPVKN

The target of the experiment is Papain (Carica papaya) (UniProt P00784). The experiment can be described thus: qHTS Assay for Inhibitors of Papain: Counterscreen for Cruzain Assay. To be noted: purified papain, Z-FR-AMC fluorescence cleavage; max response, negative = inhibition: active compounds read low. An excerpt:
Assay Provider: Shoichet, Brian; University of California, San Fancisco Screening Center PI: Austin, C.P. Screening Center: NIH Chemical Genomics Center [NCGC] The following papain assay is a counterscreen for a related protein cruzain (AID: 1478). Cruzain is a cysteine protease from the tropical parasite Trypanosoma cruzi. Activity against papain was used to help prioritize chemical series active against cruzain. Papain is a closely related cysteine protease known to utilize the same Z-FR-AMC fluorogenic substrate as cruzain. The fluorogenic assay used for cruzain was utilized here as well, with the exception of the reducing agent, which was 5 mM cystein here instead of DTT. Fluorogenic coumarin-based Z-FR-AMC substrate was used; proteolytic cleavage releases AMC, whose fluorescence is measured at 360 nm excitation and 450 nm emission. Purified papain was supplied by the labs of Profs. James McKerrow and Brian Shoichet, UC San Francisco. This assay had 0.01% Triton X-100 concentration.
Buffer: 100 mM Sodium Acetate, pH 5.5, 5 mM DTT, Triton X-100 concentration: 0.01%. Reagents/Controls: Buffer in columns 3 and 4 as negative control (no enzyme). Substrate solution: 2 uM final concentration of Z-FR-AMC (catalog number I-1160, Bachem) dispensed throughout the plate. Enzyme: 12 nM Papain final concentration. Assay Steps: Three uL of enzyme or buffer were dispensed to 1536-well Greiner black solid bottom plates. Compounds and controls (23 nL) were transferred via Kalypsys PinTool. The plates were incubated for 15 min at room temperature, and then 1 uL of substrate solution was added to start the reaction. The plates were immediately transferred to and read 4 times every 30 seconds for 2 min on ViewLux High-throughput CCD imager (Perkin-Elmer) using 360 nm excitation and 450 nm emission fluorescence protocol. The fluorescence intensity difference between the third and the first time points (time lapse of 60 seconds) was used to compute reaction progress. Data was normalized to neutral (no compound) and negative (no enzyme) controls.
Regarding `O=C1OC(/C=C/c2ccccc2)=NC/1=C/c1ccco1`, the max response, negative = inhibition is -2.34%. Consider `CC(C)C[C@H](NC(=O)[C@@H]1O[C@H]1C(=O)O)C(=O)NCCCCN=C(N)N`, for which the Potency was 0.01 µM (active). For `Cn1c(C(=O)NCCN2CCc3ccccc3C2)cc2c(=O)[nH]c3ccccc3c21`, the max response, negative = inhibition was -20.9%.

In the case of `c1ccc2cc3c(NCCN4CCOCC4)ccnc3cc2c1`, the max response, negative = inhibition is -50.2%. In the case of `CCN(CC)c1nc(C#N)nc(OC)n1`, the Potency was 5.01 µM (active). As to `N#Cc1nc(Nc2cccc(Cl)c2)nc(NC2CCCC2)n1`, the Potency is 0.891 µM (active). Regarding `CCc1ccc(OCCCn2c(CCCNC(=O)C3CCCCC3)nc3ccccc32)cc1`, the max response, negative = inhibition was -1.28%. Take `N#Cc1nc(N)nc(N(c2ccccc2)c2ccccc2)n1`: the Potency is 8.91 µM (active) and 11.2 µM (active).

Consider `C=CCNC(=O)c1ccc2nc(-c3ccco3)c(-c3ccco3)nc2c1`, for which the max response, negative = inhibition was -64.7%. Take `C=CC(=O)c1ccc2ccccc2c1`: the Potency was 12.6 µM (active). The same measure, in the same setting: then `Cc1ccc(-c2c3c(=O)n(C)c(=O)n(C)c3cn2-n2cnnc2)cc1`, with 28.2 µM (active).

`O=C(OCN1C(=O)c2ccccc2C1=O)/C(=C\c1ccco1)NC(=O)c1ccccc1`: the max response, negative = inhibition is -35.6%. Still for that read-out and setting: for `CCCCNC(=O)Cn1c(SCc2cccc(Cl)c2)nc2ccncc21` the value was -12%. For `N#Cc1nc(Nc2cc(F)cc(Cl)c2)nc(NC2CCCC2)n1`, the Potency is 1.12 µM (active).

For `Cc1ccc(SCCC(=O)OCC(=O)Nc2ncc(Cl)cc2Cl)cc1`, the max response, negative = inhibition was -6.29%.
